Each structure is given as a SMILES string. This is part of a sample that, as a whole, favours compounds with a hit. Of some 83,000 tested, about 20% had one in any assay.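 Interpretation: 100, growth as untreated; towards 0, rising growth inhibition; 0, no net growth; 0 to -100, cell death. Compounds scoring below 10 were considered active.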 Unmarked numbers belong to inactive results. Active and inactive are the calls of the source.

The subject of the experiment is NCI-H460 lung. Description: NCI-60 one-dose screen, 48 h (100 = growth as untreated, 0 = no growth, -100 = all killed). To be noted: 10 µM unless noted.
For the molecule `c1ccc2[nH]c(-c3ccc(Nc4nc(N5CCCC5)nc5[nH]ncc45)cc3)nc2c1`, the growth was -44.3% (active).
As to `COc1cc2c(cc1-c1c(C)noc1C)ncc1nc(C3CCOCC3)n([C@H](C)COC(F)F)c12`, the growth was 59.2%.
The result for `c1csc(C2=NN3C(C2)c2ccccc2OC3c2ccncc2)c1` (stereo not drawn) reads 100%.
For `O=C(/C=C/C=C/c1ccc2c(c1)OCO2)N/N=C\c1ccc(O)cc1O` the value was 14%; for `Fc1ccc2[nH]cc(SSc3c[nH]c4ccc(F)cc34)c2c1`, 30.5%.
For `Cc1cc(C)nc(SC2=C(Nc3cc(Cl)ccc3O)C(=O)N(Cc3ccccc3)C2=O)n1` the value was 97.4% [30 µM]; for `CC(C)(C)N1CCC1CN` (stereo not drawn), 109%.
In the case of `COc1cc(-c2nc3ccccc3[nH]2)ccc1OCC(=O)N=Nc1c(O)[nH]c2ccc(Cl)cc12`, the growth is -75.8% (active).
Take `CSc1nc(-c2cccc(NC(=O)CCl)c2)c(C#N)c(=O)n1C`: the growth is 93.3%.
The result for `Cc1nc2ccccc2n1C(=O)C[C@@H]1NC(=S)NC1=O` reads 104%; that for `COc1ccc(/C=N/C2=C(C#N)C(c3ccc(N(C)C)cc3)c3ccc4ccccc4c3O2)cc1` (stereo not drawn), 40.7%; that for `COc1cccc(NC(=O)c2sc3nc(C)c(C(C)=O)cc3c2N)c1`, 10.8%.
On to `O=C1CC[C@H](c2ccc(O)c3c2C(=O)[C@@H]2O[C@@H]2C3=O)c2cccc(O)c21`, for which the growth was 97.1%.
For the molecule `C=C(C)C1CC(O)C2(C)CCCC3C2C1CC(C)C3(C)CC/C(C)=C/C(O)C1CCC(=O)c2c(OC)cc(OC)cc21` (stereo not drawn), the growth was 14.7%.
For `Clc1ccc2c(NCCCNc3nc(-n4ccnc4)nc4ccccc34)ccnc2c1` the value was 95.2%.
For `c1ccc(CCNc2ncnc3[nH]ncc23)cc1` the value was 117%; for `CC[C@]1(O)C[C@@H]2CN(CCc3c([nH]c4ccccc34)[C@@](C(=O)OC)(c3cc4c(cc3OC)N(C)[C@H]3[C@@](O)(C(N)=O)[C@H](O)[C@]5(CC)[C@@H]6C[C@@H]6CN6CC[C@]43[C@@H]65)C2)C1`, 8.06% (active).
In the case of `Cc1ccc(-c2onc3c(=O)[nH]nc(-c4ccccc4)c23)cc1`, the growth was 19.1%.
The result for `Cc1cc(N2CCCCC2)nc(NC2CCCC(Nc3ccnc4cc(Cl)ccc34)C2)n1` (stereo not drawn) reads -64.9% (active).
Take `COc1cc2nc(N3CCCC3)nc(NCCc3ccccc3)c2cc1OC`: the growth is 10.1%.
The result for `O=C(COc1ccc(/C=C2\CSc3ccccc3C2=O)cc1)Nc1nccs1` reads 107%; that for `Oc1cccc(-c2nc(N3CCOCC3)c3c4c(sc3n2)CCCC4)c1`, 44.1%; that for `COc1ccc(/C=C2\Oc3cc(OCCCCN4CCCC4)ccc3C2=O)cc1`, 1.37% (active).
On to `Brc1ccc(-c2csc(Nc3ccccn3)n2)cc1`, for which the growth is 91.5%.
For `Cc1ccc2c(C(C[N+](=O)[O-])c3ccccc3)c(-c3ccccc3)[nH]c2c1` (stereo not drawn), the growth is 12.2% [9.5 µM].
The result for `Nc1ccc(-c2cc3c(Nc4ccc(Oc5cccc(C(F)(F)F)c5)c(Cl)c4)ncnc3s2)cc1` reads 69.5%; that for `COc1ccc(C(=S)N2CCN(c3cccc(Cl)c3)CC2)cc1`, 96.7%.
As to `O=C(CCCCC(=O)N/N=C\c1ccccc1O)N/N=C\c1ccccc1O`, the growth is 12.2%.
For `CN1C(=O)C2(SCC(C(=O)NCc3ccccc3)N2C(=O)C2CCCCC2)c2ccccc21` (stereo not drawn), the growth is 96%.
The result for `O=C(C(=O)c1ccc2c(c1)OCO2)c1ccc2c(c1)OCO2` reads 96.6%; that for `C=C1C(=O)O[C@H]2[C@H]1CC/C(COC(=O)NCc1ccc(OC)c(OC)c1)=C\CC[C@@]1(C)O[C@@H]21`, 87.8%; that for `CCNc1ncnc2c1cnn2C1CCCO1` (stereo not drawn), 105%.
For `COc1ccc2c(c1)c(-c1nonc1-c1cn(C)c3ccccc13)cn2C` the value was 16.3%; for `Nc1ccc(S(=O)(=O)O)c2ccc(N=Nc3ccc(N=Nc4ccc(S(=O)(=O)O)cc4)c4ccccc34)c(O)c12`, 101%; for `CCOc1ccc(C(C)=O)cc1NC(=O)c1cccc(-c2nnn(CC)n2)c1`, 12.1%.
The result for `O=C1CSC(=S)N1CCc1ccc(O)cc1` reads 99%.
As for `COC(=O)c1ccc2oc(NC(=O)c3ccc(Nc4ccc([N+](=O)[O-])cc4C)c([N+](=O)[O-])c3)nc2c1`, the growth is 101%.
The result for `CC(C)n1c(/C=C/[C@@H](O)C[C@@H](O)CC(=O)O)c(-c2ccc(F)cc2)c2ccccc21` reads 32.5%.

The record behind these values is PubChem BioAssay (NCI).
